Screens deposited in PubChem by Broad Institute.
The full list was thinned out, with hits kept by preference.
Tgondii IFNg: T. gondii growth inhibition with IFN-gamma, primary screen, cell-based; activity change, negative = inhibition, % (test concentration not listed); AID 1259416, 2018; Toxoplasma gondii growth in IFN-gamma-treated host cells; active compounds read low; 69,000 tested, 3.8% active; in the data active = activity change below about -70%, passing the limit was not always enough;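 note: host cells are HeLa cells infected with Toxoplasma gondii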
Hits are given with their value; 0 = inactive; ! = a repeat was not active.

SMILES	Tgondii IFNg
Cc1ccc(CN2CCN3CC(OCc4ccccn4)CC3C2)s1 (centres undefined)	0
CC(C)N(C)[C@H]1CN(C(=O)Cc2ccccn2)C[C@H]2CCCO[C@H]21	0
Fc1ccc(C(OCCN2CCN(CCCc3ccccc3)CC2)c2ccc(F)cc2)cc1	0
CSc1ccccc1NC(=O)c1cc2cccnc2n(Cc2ccc(F)cc2)c1=O	0
CO[C@H]1CCC(O[C@H]2CC([C@]3(C)CC[C@]4(C[C@H](O)[C@@H](C)[C@@H]([C@@H](C)/C=C(\C)C(=O)[C@H](C)C[C@H](C)C(=O)O)O4)O3)O[C@]3(O[C@@H](C4O[C@@](O)(CO)[C@H](C)C[C@@H]4C)C[C@@H]3C)[C@@H]2C)O[C@@H]1C (some centres undefined)	-78.2
CC(C)CN1C[C@@H]2c3nc(N(C)C)ncc3CS(=O)(=O)[C@H]2C1	0
CN1CCN(C)C2(CCN(c3cccnc3)CC2)C1=O	0
CNC(=O)[C@H]1C[C@H]2CCN(Cc3c(C)noc3C)C[C@H]2O1	0
O=C(NC1CCCC1)c1cc2cccnc2n(Cc2ccccc2)c1=O	0
COc1ccc(NC(=O)c2cc3cccnc3n(Cc3ccccc3F)c2=O)c(OC)c1	0
CN(C)C(=O)Oc1ccc(Br)cc1C(=O)Nc1ccc(F)c(Cl)c1	-100.7
Cc1cccc(C(C(=O)NCCc2cnc[nH]2)N(C)C)c1 (centres undefined)	0
CCCCCOc1c(OC)ccc2cc(C(=O)NCc3ccc4c(c3)OCO4)c(=O)[nH]c12	-73.6!
c1ccc(OCC2CC3OCCN(Cc4cccs4)C3C2)nc1 (centres undefined)	0
CC(C)(C)CC(=O)N1C[C@H]2C[C@@H]1CN2	0
N[C@@H](Cc1ccc(O)cc1)C(=O)NCC(=O)NCC(=O)O	0
Cc1ccc(F)cc1NC(=O)c1c(O)c2cccnc2n(Cc2ccccc2)c1=O	0
COCC(=O)N1CC[C@@]2(CN(C)C[C@@H]2COCc2ccccn2)C1	0
O=C(NCCC(c1ccccc1)c1ccccc1)c1cc2cccnc2n(Cc2ccc(F)cc2)c1=O	-83.3
CCN1CCC2OCCCC2(COCc2cccc(C)n2)C1 (centres undefined)	0
O=C1NCCN(Cc2ccccc2)C12CCNCC2	0
CN1CCC2(CCCN(C(=O)c3ccoc3)C2)CC1	0
c1cc2c(c(-c3ccc4nc[nH]c4c3)c1)CCNC2	0
CCCCCN1CC2CN(C(=O)CCc3cccnc3)CC2C1 (centres undefined)	0
C=CCC(=O)N1CCC2(CCN(C)C2)CC1	0
SMILES	Tgondii IFNg
CN1CCN(Cc2cccnc2)C(=O)C12CCN(S(C)(=O)=O)CC2	0
O=C(Nc1cccc(F)c1)C1C2CCC1CNC2 (centres undefined)	0
COc1cccc(CC(C)NC2CCN(C(=O)c3ccc(C)cc3)CC2)c1 (centres undefined)	0
COCCN1CCN(Cc2ccncc2)c2ncccc2C1	0
CN(C)C[C@@H]1CC2CN(c3ncc(F)cn3)CCC2N1C (some centres undefined)	0
C=CCN1CCN(S(=O)(=O)C2CC2)Cc2cccnc21	0
COc1ccc(NC(=O)c2cc3cccnc3n(Cc3ccc(Cl)cc3)c2=O)cc1OC	0
COc1ccc2n[nH]c(CN3C[C@@H]4[C@H](C3)[C@H]3CC[C@@H]4O3)c2c1	0
O=C(NC(=S)Nc1cc(C(F)(F)F)cc(C(F)(F)F)c1)Oc1ccccc1	-98
C[C@]12CCC3C(CC[C@]4(O)C[C@@H](O)CC[C@]34C=O)[C@@]1(O)CCC2C1=CC(=O)OC1 (some centres undefined)	-84!
O=S(=O)(c1ccc(F)cc1)N1CC2CNCC2C1 (centres undefined)	0
Cc1ccc(Cl)cc1NC(=O)c1cc2cccnc2n(Cc2ccccc2)c1=O	0
CNC(=O)C1CC2CN(Cc3c(C)noc3C)CC1O2 (centres undefined)	0
C[C@@H]1C(=O)NC[C@H]2CN(CC3CC3)C[C@@H]21	0
O=C(NCc1ccc2c(c1)OCO2)c1cc2cccnc2n(Cc2ccccc2)c1=O	0
Cc1cc(CC(C)NCC(=O)Nc2cnccn2)n[nH]1 (centres undefined)	0
CC(C)=CCC[C@]1(C)C=Cc2c(O)c3c(c(CC=C(C)C)c2O1)O[C@]12C(=C[C@@H]4C[C@H]1C(C)(C)O[C@@]2(CC=C(C)C(=O)O)C4=O)C3=O	-85
CC1(C)CC[C@]2(C(=O)O)CC[C@]3(C)[C@H](C(=O)C=C4[C@@]5(C)C=C(C#N)C(=O)C(C)(C)[C@@H]5CC[C@]43C)[C@@H]2C1	-78.5
C[C@@H]1C[C@@H]2CN(Cc3ccncc3)C[C@@H]2O1	0
CC[C@@]1(O)C(=O)OCc2c1cc1n(c2=O)Cc2cc3ccccc3nc2-1	-88
CN1CCOCC12CCN(c1ncccn1)CC2	0
O=C(NCCC(c1ccccc1)c1ccccc1)c1cc2cccnc2n(Cc2ccccc2)c1=O	0
COc1cccc(OC)c1OCC(=O)N1CCN(Cc2ccccn2)CC1	0
COCCO[C@@H]1C[C@@H]2CN(C(=O)Cc3ccccn3)CCN2C1	0
O=C(Nc1ccc(Cl)cc1)c1cc2cccnc2n(Cc2ccccc2F)c1=O	0
SMILES	Tgondii IFNg
O=C(NCc1ccc(F)cc1)c1cc2cccnc2n(Cc2ccc(Cl)cc2)c1=O	0
CC(C)(C)c1cc(C=C(C#N)C#N)cc(C(C)(C)C)c1O	-79.7
C=CCN1C[C@H]2CN(c3cc(OC)ncn3)CCC[C@]2(C(=O)O)C1	0
c1ccc(CN2C[C@H]3OCCN(CC4CCCO4)[C@H]3C2)nc1 (some centres undefined)	0
O=C(c1cccs1)N1CCN2CC(OCc3cccnc3)CC2C1 (centres undefined)	0
CCN1C[C@H]2[C@H](OC)CCN(C(=O)COc3ccccc3OC)[C@H]2C1	0
C[C@@]1(CO)[C@H](O)CC[C@@]2(C)[C@H]1CC[C@H]1C[C@@H]3C[C@@]12CC[C@]3(O)CO	-85.9
CC(C)[C@]12O[C@H]1[C@@H]1O[C@]13[C@]1(O[C@H]1C[C@H]1C4=C(CC[C@@]13C)C(=O)OC4)[C@@H]2O	-82.9
O=C(Nc1ccc(F)c(F)c1)c1c(O)c2cccnc2n(Cc2ccccc2)c1=O	0
CCCCC(CC)COC(=O)c1ccccc1C(=O)OCC(CC)CCCC (centres undefined)	0
c1cncc(C2CCCN2)c1 (centres undefined)	0
